Measured values from PubChem BioAssay AID1159580 (chemical genetic matrix, 2015).
Values joined by “and” are separate entries in the source; they are usually repeats but may differ in a detail not shown here. Equal values may be shown once. In all, about 5,500 compounds went through this assay and about 2,000 (36%) were called active. Inconclusive results (about 18%) are left out. Rule as the data show it: active = normalized growth mostly below about 0.91 (no sharp cut-off); inconclusive = no clear call, values can overlap the other calls; inactive = mostly above about 0.92. The list shows a part of the results.

Experiment: chemical genetic growth profiling, strain panel (AID 1159580);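 also: tested at 20 µM; growth read once vehicle control cultures reached saturation at 30 °C; 1 = growth at the plate median or of vehicle wells; lower values mean less growth of the strain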
Conditions: growth OD

Measured: normalized growth

Cc1ccc(/C(=C\CN2CCCC2)c2ccccn2)cc1
inactive: S. cerevisiae deletion strains, locus YJR075W, strain HOC1, hits give low values 1.01 and 0.98 | S. cerevisiae deletion strains, locus YKL009W, strain mrt4, hits give low values 0.996 | S. cerevisiae deletion strains, locus YKL068W, hits give low values 0.999 | S. cerevisiae deletion strains, locus YKL085W, strain MDH1 (second series), hits give low values 1.01 | S. cerevisiae deletion strains, locus YKL085W, strain MDH1, hits give low values 1.01 | S. cerevisiae deletion strains, locus YKL160W, strain elf1, hits give low values 1.03 | S. cerevisiae deletion strains, locus YKL190W, strain CNB1, hits give low values 1.02 | S. cerevisiae deletion strains, locus YKR001C, strain vps1, hits give low values 0.986 | S. cerevisiae deletion strains, locus YKR026C, strain gcn3, hits give low values 1 | S. cerevisiae deletion strains, locus YKR091W, strain srl3, hits give low values 0.991 | S. cerevisiae deletion strains, locus YLL001W, strain dnm1, hits give low values 1.04 | S. cerevisiae deletion strains, locus YLL026W, hits give low values 1.04 | S. cerevisiae deletion strains, locus YLL041C, strain sdh2, hits give low values 1.01 | S. cerevisiae deletion strains, locus YLR027C, strain aat2, hits give low values 1.04 | S. cerevisiae deletion strains, locus YLR039C, strain RIC1, hits give low values 1.03 | S. cerevisiae deletion strains, locus YLR058C, strain SHM2, hits give low values 1.01 | S. cerevisiae deletion strains, locus YLR102C, strain apc9, hits give low values 0.998 | S. cerevisiae deletion strains, locus YLR113W, strain HOG1, hits give low values 1.02 | S. cerevisiae deletion strains, locus YLR221C, strain rsa3, hits give low values 0.977 | S. cerevisiae deletion strains, locus YLR258W, strain gsy2, hits give low values 0.986 | S. cerevisiae deletion strains, locus YLR262C, strain YPT6 (second series), hits give low values 1.02 | S. cerevisiae deletion strains, locus YLR262C, strain YPT6, hits give low values 1.01 | S. cerevisiae deletion strains, locus YLR268W, strain sec22, hits give low values 0.999 | S. cerevisiae deletion strains, locus YLR320W, strain mms22, hits give low values 0.973 | S. cerevisiae deletion strains, locus YLR330W, strain CHS5, hits give low values 1.01 | S. cerevisiae deletion strains, locus YLR342W, strain FKS1 (second series), hits give low values 0.997 | S. cerevisiae deletion strains, locus YLR342W, strain FKS1, hits give low values 1.02 | S. cerevisiae deletion strains, locus YLR357W, strain rsc2, hits give low values 0.992 | S. cerevisiae deletion strains, locus YLR370C, strain arc18, hits give low values 1.01 | S. cerevisiae deletion strains, locus YLR371W, strain rom2, hits give low values 1.01 | S. cerevisiae deletion strains, locus YLR384C, strain iki3, hits give low values 1 | S. cerevisiae deletion strains, locus YLR418C, strain cdc73, hits give low values 0.991 | S. cerevisiae deletion strains, locus YML016C, strain PPZ1, hits give low values 1 | S. cerevisiae deletion strains, locus YML032C, strain rad52, hits give low values 1 | S. cerevisiae deletion strains, locus YML120C, strain ndi1, hits give low values 1.05 | S. cerevisiae deletion strains, locus YML124C, strain tub3, hits give low values 0.995 | S. cerevisiae deletion strains, locus YMR058W, strain fet3, hits give low values 1.02 | S. cerevisiae deletion strains, locus YMR078C, strain ctf18, hits give low values 0.997 | S. cerevisiae deletion strains, locus YMR125W, strain sto1, hits give low values 1.02 | S. cerevisiae deletion strains, locus YMR129W, hits give low values 1.01 | S. cerevisiae deletion strains, locus YMR205C, strain PFK2, hits give low values 1.02 | S. cerevisiae deletion strains, locus YMR223W, strain ubp8, hits give low values 0.998 | S. cerevisiae deletion strains, locus YMR231W, strain pep5, hits give low values 0.999 | S. cerevisiae deletion strains, locus YMR263W, strain SAP30, hits give low values 1.01 and 0.981 | S. cerevisiae deletion strains, locus YMR307W, strain GAS1, hits give low values 0.983 and 0.987 | S. cerevisiae deletion strains, locus YNL067W, strain RPL9B, hits give low values 1 | S. cerevisiae deletion strains, locus YNL071W, strain lat1, hits give low values 0.986 | S. cerevisiae deletion strains, locus YNL128W, strain TEP1, hits give low values 1.02 | S. cerevisiae deletion strains, locus YNL153C, strain GIM3, hits give low values 1.01 | S. cerevisiae deletion strains, locus YNL175C, strain NOP13, hits give low values 0.996 | S. cerevisiae deletion strains, locus YNL183C, strain NPR1, hits give low values 0.952 | S. cerevisiae deletion strains, locus YNL197C, strain WHI3, hits give low values 1.01 | S. cerevisiae deletion strains, locus YNL209W, strain ssb2, hits give low values 0.996 | S. cerevisiae deletion strains, locus YNL224C, strain SQS1, hits give low values 0.989 | S. cerevisiae deletion strains, locus YNL233W, strain BNI4, hits give low values 1.01 | S. cerevisiae deletion strains, locus YNL248C, strain rpa49, hits give low values 0.992 | S. cerevisiae deletion strains, locus YNL250W, strain rad50, hits give low values 1 | S. cerevisiae deletion strains, locus YNL271C, strain bni1, hits give low values 0.986 | S. cerevisiae deletion strains, locus YNL298W, strain CLA4, hits give low values 1 | S. cerevisiae deletion strains, locus YNL307C, strain MCK1, hits give low values 1.01 | S. cerevisiae deletion strains, locus YNL322C, strain KRE1 (second series), hits give low values 1.01 | S. cerevisiae deletion strains, locus YNL322C, strain KRE1, hits give low values 1.01 | S. cerevisiae deletion strains, locus YNR049C, strain mso1, hits give low values 1.01 | S. cerevisiae deletion strains, locus YNR052C, strain pop2, hits give low values 1 | S. cerevisiae deletion strains, locus YOL006C, strain TOP1, hits give low values 1 | S. cerevisiae deletion strains, locus YOL012C, strain htz1 1.12 | S. cerevisiae deletion strains, locus YOL147C, strain pex11, hits give low values 0.992 | S. cerevisiae deletion strains, locus YOR001W, strain rrp6, hits give low values 1.02 | S. cerevisiae deletion strains, locus YOR061W, strain CKA2, hits give low values 1.01 | S. cerevisiae deletion strains, locus YOR069W, strain VPS5, hits give low values 1.01 | S. cerevisiae deletion strains, locus YOR070C, strain gyp1, hits give low values 0.992 | S. cerevisiae deletion strains, locus YOR080W, strain dia2, hits give low values 1.02 | S. cerevisiae deletion strains, locus YOR083W, strain WHI5 (second series), hits give low values 0.985 | S. cerevisiae deletion strains, locus YOR083W, strain WHI5, hits give low values 1 | S. cerevisiae deletion strains, locus YOR106W, strain vam3, hits give low values 1.05 | S. cerevisiae deletion strains, locus YOR136W, strain idh2, hits give low values 1 | S. cerevisiae deletion strains, locus YOR144C, strain elg1, hits give low values 0.995 | S. cerevisiae deletion strains, locus YOR184W, strain ser1, hits give low values 1 | S. cerevisiae deletion strains, locus YOR231W, strain MKK1, hits give low values 0.984 | S. cerevisiae deletion strains, locus YOR265W, strain rbl2, hits give low values 1.01 | S. cerevisiae deletion strains, locus YOR270C, strain vph1, hits give low values 0.985 | S. cerevisiae deletion strains, locus YOR290C, strain snf2, hits give low values 0.96 | S. cerevisiae deletion strains, locus YOR316C, strain cot1, hits give low values 1 | S. cerevisiae deletion strains, locus YPL051W, strain arl3, hits give low values 1.02 | S. cerevisiae deletion strains, locus YPL055C, strain LGE1, hits give low values 1.02 | S. cerevisiae deletion strains, locus YPL078C, strain atp4, hits give low values 1.06 | S. cerevisiae deletion strains, locus YPL106C, strain sse1, hits give low values 0.987 | S. cerevisiae deletion strains, locus YPL240C, strain hsp82, hits give low values 1.04 | S. cerevisiae deletion strains, locus YPL241C, strain CIN2, hits give low values 1 and 0.988 | S. cerevisiae deletion strains, locus YPL256C, strain CLN2, hits give low values 1 | S. cerevisiae deletion strains, locus YPR119W, strain clb2, hits give low values 1 | S. cerevisiae deletion strains, locus YPR141C, strain kar3, hits give low values 0.998 | S. cerevisiae deletion strains, locus YPR163C, strain tif3, hits give low values 0.994 | S. cerevisiae deletion strains, locus YPR167C, strain met16, hits give low values 1 | S. cerevisiae deletion strains, strain wtn01, hits give low values 0.999 | S. cerevisiae strains, strain wild type, hits give low values 1.01
